Calls of active or inactive are those of the source. Calls follow the shape of the dose curve; as a rule, active = well fitted inhibition curve with a large enough effect; inconclusive = small, poorly fitted or top-dose-only effect; inactive = flat fitted curve, though single readings scatter.
Target: Phosphoglycerate kinase, glycosomal (Trypanosoma brucei brucei) (UniProt P07378)
Assay: qHTS Validation Assay to Find Inhibitors of Phosphoglycerate Kinase (AID 504547);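 also: control wells lack PGK and mark full inhibition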
Conditions: enzymatic PGK inhibition, coupled luminescence read-out; series mostly up to 57.5 µM; activity, negative = inhibition: at the top concentration
Description: NIH Molecular Libraries Probe Production Network [MLPCN]
NIH Chemical Genomics Center [NCGC]
PI Name: Malcolm Walkinshaw, University of Edinburgh
Several species of the Trypanosomatidae family of parasitic protozoans cause a spectrum of diseases
throughout the tropical and subtropical world. Sleeping sickness, caused by two subspecies of Trypanosoma brucei, is endemic to areas of sub-Saharan Africa, while Chagas disease, a manifestation of Trypanosoma cruzi infection, is prevalent throughout Central and South America. In addition, many species of Leishmania are responsible for a range of cutaneous and visceral diseases, causing ulcers, destructive lesions and kalaazar, a lethal infection of the viscera. Collectively, these organisms infect 30 million people worldwide (~500 million live in endemic areas), and account for ~130,000 deaths annually. Given their debilitating and prevalent nature, trypanosomatid parasites impose a heavy medical, economic and social burden on entire populations, primarily in the developing world. The problem is further exacerbated by the fact that existing treatments have progressed little in the past 50 years, and current drugs show high toxicity and poor efficacy.
Blood-stream stages of T. brucei are entirely dependent on glycolysis as a source of ATP, and the tricarboxylic acid cycle and oxidative phosphorylation are both repressed. Glycolysis in axenically cultured T. cruzi, representing the intracellular pathogenic stage, is also essential for these parasites. […] Previous studies have shown that the glycolytic enzyme, phosphoglycerate kinase (PGK), is a viable target for drugs to kill these parasites.
NCGC Assay Protocol Summary:
Briefly, 3ul of substrate/PGK buffer (columns 1,2,5-48) are dispensed into Greiner white solid bottom 1536-well assay plates; columns 3-4 receive only TEA buffer as 0x PGK controls. Compounds are then transferred via Kalypsys pin tool equipped with 1536-pin array (10nl slotted pins, V&P Scientific, San Diego, CA). Following addition of compound, 1ul of GAPDH (100nM final concentration, all columns) is added to initiate the reaction (this upstream coupling enzyme is necessary for in-well production of PGK substrate, 1,3-bisphosphoglycerate (1,3-BPG), which is unstable and not commercially available). The plates are then incubated at room temperature for 60 minutes. Kinase-Glo Plus reagent is added (2ul) and plates incubated for 10 minutes, before being transferred to a ViewLux high-throughput CCD imager (PerkinElmer) wherein single end-point measurements of luminescence are acquired using a clear filter. All reagents are diluted in an assay buffer consisting of 100mM TEA (pH 7.6), 5mM MgCl2 and 0.01% Tween-20.

Sequence of Phosphoglycerate kinase, glycosomal (Trypanosoma brucei brucei) (P07378 whole entry, looked up): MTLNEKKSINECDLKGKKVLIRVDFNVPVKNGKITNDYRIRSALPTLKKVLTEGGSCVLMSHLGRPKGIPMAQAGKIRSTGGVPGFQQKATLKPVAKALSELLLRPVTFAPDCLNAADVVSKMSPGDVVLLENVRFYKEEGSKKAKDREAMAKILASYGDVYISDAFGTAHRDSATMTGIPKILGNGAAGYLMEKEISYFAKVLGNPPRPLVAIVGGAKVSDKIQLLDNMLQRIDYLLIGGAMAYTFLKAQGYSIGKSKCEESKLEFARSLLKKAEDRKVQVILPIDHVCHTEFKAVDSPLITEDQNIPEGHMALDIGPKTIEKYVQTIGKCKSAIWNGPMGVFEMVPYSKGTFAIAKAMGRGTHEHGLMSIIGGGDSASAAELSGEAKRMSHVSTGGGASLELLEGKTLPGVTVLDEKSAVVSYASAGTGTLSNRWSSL

SMILES | activity, negative = inhibition
CN1C[C@H](C(=O)N[C@]2(C)O[C@@]3(O)[C@@H]4CCCN4C(=O)[C@H](Cc4ccccc4)N3C2=O)C[C@@H]2c3cccc4[nH]cc(c34)C[C@H]21 | 8.59% (inactive)
O=C(CCNNC(=O)c1ccncc1)NCc1ccccc1 | 6.79% (inactive)
O=C1NCN(c2ccccc2)C12CCN(CCCC(c1ccc(F)cc1)c1ccc(F)cc1)CC2 | 13.8% (inactive)
C[C@@H](O)[C@H]1C(=O)N2C(C(=O)O)=C(SCCN=CN)C[C@H]12 | 11.7% (inactive)
COC(=O)[C@H]1[C@H]2C[C@@H]3c4[nH]c5cc(OC)ccc5c4CCN3C[C@H]2C[C@@H](OC(=O)c2cc(OC)c(OC)c(OC)c2)[C@@H]1OC | 11.7% (inactive)
C[C@]12C=CC(=O)C=C1CC[C@H]1[C@@H]3C[C@@H](O)[C@](O)(C(=O)CO)[C@@]3(C)C[C@H](O)[C@@]12F | 7.25% (inactive)
CC(C)NCC(O)c1cc(O)cc(O)c1 (stereo not given) | -2.5% (inactive)
CC[N+](C)(C)c1cccc(O)c1 | -0.346% (inactive)
c1cnc(N2CCN(Cc3ccc4c(c3)OCO4)CC2)nc1 | -0.551% (inactive)
CN(C)CCOC(=O)COc1ccc(Cl)cc1 | 4.16% (inactive)
COc1cc(C(=O)OCCCN2CCCN(CCCOC(=O)c3cc(OC)c(OC)c(OC)c3)CC2)cc(OC)c1OC | 13.9% (inactive)
CCN(CC)CCCN(c1ccccc1)C1Cc2ccccc2C1 | 2.85% (inactive)
CCN1CCc2nc(N)oc2CC1 | 2.28% (inactive)
CN(C)C/C=C(/c1ccc(Br)cc1)c1cccnc1 | 7.11% (inactive)
COc1ccc(CN(CCN(C)C)c2ccccn2)cc1 | 20.6% (inactive)
Cc1ccc(=O)n(-c2ccccc2)c1 | 8.91% (inactive)
CC(=O)OCC1=C(C(=O)O)N2C(=O)[C@@H](NC(=O)Cc3cccs3)[C@H]2SC1 | 4.41% (inactive)
CSc1ccc(C(=O)c2[nH]c(=O)[nH]c2C)cc1 | -1.6% (inactive)
CC(=O)OC(C)C[N+](C)(C)C (stereo not given) | 4.59% (inactive)
C[C@]12CCC(=O)C=C1CC[C@@H]1[C@@H]2CC[C@@]2(C)[C@H]1CC[C@]2(O)C(=O)CO | 1.29% (inactive)

SMILES | activity, negative = inhibition
Nc1nc(N)c2nc(-c3ccccc3)c(N)nc2n1 | 6.54% (inactive)
Nc1c2c(nc3ccccc13)CCCC2O (stereo not given) | 4.01% (inactive)
NC/C=C/C(=O)O | 3.56% (inactive)
CCNC(=O)N1CCN(CCCC(c2ccc(F)cc2)c2ccc(F)cc2)CC1 | 11.5% (inactive)
CC(=O)Oc1cc(C(C)C)c(OCCN(C)C)cc1C | 11.6% (inactive)
CN(C)CCCN1c2ccccc2Sc2ccccc21 | -4.76% (inactive)
C[n+]1cc2c3c(ccc2c2ccc4cc5c(cc4c21)OCO5)OCO3 | 5.98% (inactive)
CCOC(=O)C1=C(C)NC(C)=C(C(=O)OC)C1c1cccc([N+](=O)[O-])c1 (stereo not given) | -0.11% (inactive)
CCO/C([O-])=N/c1c[n+](N2CCOCC2)no1 | -2.19% (inactive)
CCCN1C[C@H](CSC)C[C@@H]2c3cccc4[nH]cc(c34)C[C@H]21 | 1.52% (inactive)
CC(=O)Nc1nnc(S(N)(=O)=O)s1 | 6.12% (inactive)
CC1=NS(=O)(=O)c2cc(Cl)ccc2N1 | -5.36% (inactive)
COCCOC(=O)C1=C(C)NC(C)=C(C(=O)OC(C)C)C1c1cccc([N+](=O)[O-])c1 (stereo not given) | -0.555% (inactive)
C(=C\c1ccccc1)/CN1CCN(C(c2ccccc2)c2ccccc2)CC1 | -2.92% (inactive)
NC(N)=N/N=C/c1c(Cl)cccc1Cl | 4.55% (inactive)
CNC1(C)C2CCC(C2)C1(C)C (stereo not given) | 1.68% (inactive)
Cc1nc2c([nH]1)c(=O)n(C)c(=O)n2Cc1ccco1 | 4.56% (inactive)
CC(=O)[C@]1(O)Cc2c(O)c3c(c(O)c2[C@@H](O[C@H]2C[C@H](N)[C@H](O)[C@H](C)O2)C1)C(=O)c1ccccc1C3=O | -1.13% (inactive)
Cc1nc2ccccn2c(=O)c1CCN1CCC(C(=O)c2ccc(F)cc2)CC1 | 13.2% (inactive)
CN(C)C(=O)Oc1cccc([N+](C)(C)C)c1 | -2.35% (inactive)
